High-throughput results: PubChem BioAssay, several laboratories
Most compounds without a hit are left out; they make up all but 5.1% or so of the library.
NR3A LBD binder – NR3A (human) ligand-binding domain modulation. AID 1259313. 2.5% of 340,000 active. Tm shift relative to glycine control, % at 25 µM. NR3A LBD differential scanning fluorimetry, Tm shift; 0% = protein alone, 100% = glycine-bound protein;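 active means melting temperature shift of at least 10% of the positive control shift, at one fixed dose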
ANO1 activ – mouse TMEM16A channel activation, primary screen | Q8BHY3 | HEK293 TMEM16A/YFP-H148Q/I152L, iodide quench fluorescence; active compounds read low | B-score at 10 µM | 0.3% of 340,000 active;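 active means fluorescence-ratio B-score plate-corrected deviation score at least 3 library SD below zero, with starting fluorescence score within 5 deviations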;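 further: channel opened by trigger with iodide after compound preincubation; score built on the fluorescence ratio of max minus min over baseline; more negative score means more quench and so TMEM16A activation or potentiation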
TMEM16A inh – inhibitors of mouse TMEM16A calcium-activated chloride channel; 1.2% of 310,000 active; HEK293 TMEM16A/YFP iodide influx fluorescence, ionomycin; normalized B-score (activity score, 25-100; higher = stronger inhibition) at 10 µM; AID 588511;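 active means ratio plate-corrected score three or more library SD toward inhibition, starting fluorescence score within five deviations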;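 further: score derived from kinetic fluorescence span divided by baseline fluorescence per well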
MPTP inh – inhibitors of mitochondrial permeability transition pore; isolated mouse mitochondria, Ca2+ swelling absorbance, 30 min; 1.4% of 360,000 active; inhibition, % at 10 µM;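 active means inhibition of 50% or more, scaled per plate between neutral and stimulator controls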
CRFR2-BP ag – CRF-BP/CRF-R2 complex agonism | 0.46% of 350,000 active | AID 588473 | activation, % at 13.2 µM | HEK293 CRF-R2/CRF-BP, calcium dye fluorescence (FLIPR); percent of saturating CRF peptide response;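 active means activation of at least 50%, plus an integration ratio under a set limit after plate pattern correction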
CRFBP-R2 block – antagonists of CRF-binding protein/CRF-R2 receptor complex | 0.59% of 350,000 active | inhibition, % at 11.8 µM | AID 588475 | HEK293 CRF-R2/CRF-BP, CRF-induced calcium fluorescence;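 active means inhibition of the ligand-induced calcium signal above about 50% at the single tested concentration, limit read from the data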
Hits are given with their value; - = inactive; . = no result given.

SMILES	NR3A LBD binder	ANO1 activ	TMEM16A inh	MPTP inh	CRFR2-BP ag	CRFBP-R2 block
CCOC(=O)CN1C(=O)N[C@@H](CCc2ccccc2)C(C(=O)OC)=C1C	-	-	-	-	-	-
COc1ccc(C(=O)NCCS(=O)(=O)N2CCCC2)cc1	-	-	-	-	-	-
O=C(CN1CCN(S(=O)(=O)c2ccc(Br)cc2)CC1)N/N=C/c1ccc(Cl)c([N+](=O)[O-])c1	10	-	-	-	-	-
CCc1sc(C(=O)Nc2ccc(NC(C)=O)cc2)cc1C	11.1	-	-	-	-	-
O=[N+]([O-])c1ccc(NN=Cc2cccc(O)c2)nc1	12	-	.	-	-	-
CCCCN(C)CCNC(=O)C(=O)c1c(C)[nH]c2ccccc12	-	-	-	-	-	-
CCOC(=O)c1cc(C#N)c(N2CCN(c3ccccn3)CC2)nc1-c1ccccc1	-	-	-	-	-	54.2
Cc1cccc(NC(=O)c2nc[nH]c2C(=O)NCCN(CCNC(=O)c2[nH]cnc2C(=O)Nc2cccc(C)c2)CCNC(=O)c2[nH]cnc2C(=O)Nc2cccc(C)c2)c1	14.4	-	.	-	-	-
C=CCc1cccc2cc(C(=O)Nc3ccccc3C(=O)O)c(=O)oc12	-	-	.	-	-	-
Cc1cc(NC(=O)Nc2ccc3c(ccn3C)c2)sn1	17.2	-	-	-	-	-
Cn1c2ccccc2c(=O)c2c(=O)n(-c3ccccc3)c(C3CCCCC3)nc21	-	-	-	-	-	-
Oc1ccc(/C=N/Nc2nc(N3CCCCCC3)nc(N3CCCCCC3)n2)c(O)c1	14.6	-	-	-	-	-
COc1cc([N+](=O)[O-])ccc1NC(=S)NNC(=O)c1ccc2c(c1)OCO2	-	-	100	-	-	-
Cc1nc(Nc2cccc(F)c2)c2oc3ccccc3c2n1	28	-	-	-	-	-
Cc1cc2nc(CO)[nH]c2cc1C	15	-	-	-	-	-
CCc1ccc(S(=O)(=O)/N=C2\C=C(Nc3ccc(O)cc3)C(=O)c3ccccc32)cc1	-	-	-	-	-	140
Cc1cc(S(=O)(=O)Nc2ccc(C(=O)NCC(C)(C)N3CCOCC3)cc2)ccc1F	-	-	-	-	-	54.1
Cc1ccc(S(=O)(=O)c2c(N)n(Cc3ccco3)c3nc4ccccc4nc23)cc1C	-	-	25	-	-	-
C=CCOc1ccc(/C=C/C(=O)OCc2csc(CC(=O)Nc3ccccc3C)n2)cc1	-	-	.	-	-	-
Cc1cc([N+](=O)[O-])ccc1-c1ccc(C2Nc3ccccc3C(=O)N2O)o1 (configuration not stated)	30.0	-	-	-	-	-
Cc1cc(/C=N/NC(N)=S)c(O)c(/C=N/NC(N)=S)c1	-	-	-	-	157.2	-
O=[N+]([O-])c1ccc(NC(=S)NCc2ccncc2)cc1	-	-	-	-	-	-
CCOC(=O)Cc1csc(N/N=C/c2ccc(Cl)cc2)n1	-	-	-	-	-	-
CCOc1cccc(-c2cc(C(=O)N3N=C(C)CC3(O)C(F)F)c3ccccc3n2)c1 (configuration not stated)	-	-	-	-	-	-
Cc1ccc(-c2ccc(S(=O)(=O)NCC3CCCO3)cc2)cc1 (configuration not stated)	-	-	-	-	-	-
SMILES	NR3A LBD binder	ANO1 activ	TMEM16A inh	MPTP inh	CRFR2-BP ag	CRFBP-R2 block
CN1/C(=C\C(=S)Nc2ccccc2)C(C)(C)c2ccccc21	-	-	-	-	-	-
COc1ccc(NS(=O)(=O)c2ccc3nc(COc4ccc5ccccc5c4)[nH]c3c2)cc1	25.4	-	-	-	-	-
COc1ccc(NC(=O)CSc2ccccn2)cc1OC	-	-	-	-	-	-
O=C(N/N=C/c1c(O)ccc2ccccc12)c1ccc(Br)o1	-	-	-	-	101.2	-
O=C1NC(=Nc2ccc(O)cc2)S/C1=C/c1ccco1	13	-	-	-	-	-
COc1ccc(NC(=O)C2=CC(c3cccs3)=NS(=O)(=O)N2C)cc1	-	-	-	-	-	-
Cc1cccc(C)c1NC(=O)c1sccc1SCc1cccc(C(F)(F)F)c1	-	-	-	-	-	71
CC(=O)Nc1cccc(-c2ccnc3c2CC(C)(C(=O)Nc2ccc(Cl)cc2)O3)c1 (configuration not stated)	.	.	.	-	.	.
CC(=O)Nc1ccc(NS(=O)(=O)c2ccc(-c3cnc(C4CC4)o3)cc2)cc1	-	-	-	-	-	-
CC(=O)C1CCN(Cc2ccccc2)CC1	-	-	-	-	-	-
NNC(=O)c1cc(-c2ccc(N)cc2)nc2ccc(Br)cc12	18.1	-	-	-	-	-
CCN1CCN(C(=O)C2=CC(c3ccc(OC)cc3)=NS(=O)(=O)N2C)CC1	-	-	-	-	-	63.0
O=C(NCc1cccc(Br)c1)C1CC(c2ccc(C(F)(F)F)cc2)=NO1 (configuration not stated)	-	-	-	-	-	-
O=C(Nc1cccc(Cl)c1N1CCCC1)c1ccc([N+](=O)[O-])o1	-	-	-	-	-	-
O=C1CC(c2ccccc2)Sc2ccccc2N1 (configuration not stated)	-	-	-	-	-	-
O=C(CCc1nc2ccccc2c(=O)[nH]1)Nc1ccc(F)c([N+](=O)[O-])c1	-	-	-	-	-	-
CN1/C(=C/C=N/n2cnnc2)C(C)(C)c2ccccc21	-	-	-	-	-	-
Cc1nc(Nc2ccccc2Cl)sc1C(=O)Nc1ccccc1	-	-	-	-	-	-
Cc1nc(-c2ccccc2)nc2[nH]ccc(=O)c12	10	-	-	-	-	-
CN(C)Cc1c(O)ccc2occ(C(=O)c3ccccc3)c12	-	-	25	-	-	-
COC(=O)c1ccc(CSc2nc3ccccc3o2)cc1	-	-	25	-	-	-
CCN(CC(=O)NCc1cccs1)C(=O)/C=C/c1cc(Br)ccc1OC(F)F	-	-	.	-	-	-
CC(=O)Oc1cc(C)cc2oc(=O)cc(-c3ccccc3)c12	-	-	-	-	-	-
